Among the test systems are SK-MEL-2 melanoma; EKVX NSCLC; SN12C renal; UO-31 renal; TK-10 renal; ACHN renal; CAKI-1 renal; A498 renal; CCRF-CEM leukemia; SR leukemia; RPMI-8226 leukemia; OVCAR-8 ovarian; OVCAR-5 ovarian; SK-OV-3 ovarian; IGROV1 ovarian; OVCAR-3 ovarian; HS 578T breast; NCI/ADR-RES ovarian; OVCAR-4 ovarian; MOLT-4 leukemia.
What all share (test): NCI-60 one-dose screen, 48 h (100 = growth as untreated, 0 = no growth, -100 = all killed)
Common to all, as to conditions: 10 µM unless noted

The panel holds about 83,000 compounds, 20% with a hit somewhere; the sample as a whole holds those more often.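 48-hour exposure, single concentration, 96-well plates; percent growth endpoint where 0 means no net growth. Active: below 10.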 A number with no mark means an inactive call. Active and inactive are the calls of the source.

Take `Cc1cc(NCc2cc(Nc3ccnc4cc(Cl)ccc34)ccc2F)nc(N2CCN(C)CC2)n1`: the growth in the experiment on SK-MEL-2 melanoma was -70.7% (active); in the experiment on EKVX NSCLC it was 31%; in the experiment on SN12C renal, 36.8%; with UO-31 renal, -8.37% (active); with TK-10 renal it was -16% (active); in the experiment on ACHN renal, 5.12% (active). Also, the growth in the experiment with CAKI-1 renal is 61.8%; in the experiment with A498 renal it was -26.8% (active); in the experiment with CCRF-CEM leukemia, -13.5% (active); in the experiment with SR leukemia, -14.4% (active); in the experiment on RPMI-8226 leukemia it was -23.9% (active); in the experiment with OVCAR-8 ovarian, 12.1%. Further, the growth in the experiment with OVCAR-5 ovarian is 9.47% (active); in the experiment on SK-OV-3 ovarian, 29.5%; with IGROV1 ovarian, 8.72% (active); with OVCAR-3 ovarian, -17.4% (active); in the experiment on HS 578T breast it was -7.51% (active); in the experiment on NCI/ADR-RES ovarian, 16.8%.
`COc1ccc2nc(NNC(=O)c3cnccn3)c3cccn3c2c1`: the growth in the experiment with SK-MEL-2 melanoma is 46.1%; in the experiment on EKVX NSCLC it was 2.79% (active); in the experiment on SN12C renal, 8.52% (active); in the experiment on UO-31 renal, -17% (active); in the experiment with TK-10 renal it was 30.7%; in the experiment on ACHN renal it was -22.8% (active). Moreover, the growth in the experiment on CAKI-1 renal was 4.46% (active); in the experiment on A498 renal, -11.5% (active); in the experiment with CCRF-CEM leukemia, 1.48% (active); in the experiment with RPMI-8226 leukemia it was 0.953% (active); in the experiment on OVCAR-8 ovarian, 5.98% (active); in the experiment with OVCAR-5 ovarian it was 4.68% (active). The growth in the experiment with OVCAR-4 ovarian is -7.44% (active); in the experiment with SK-OV-3 ovarian, -1.5% (active); in the experiment with IGROV1 ovarian, -35% (active); in the experiment with OVCAR-3 ovarian, 1.47% (active); in the experiment with HS 578T breast it was 43.8%; with NCI/ADR-RES ovarian it was -13.4% (active).
`COc1ccc(N2CCN(c3nc(-c4cc(OC)c(OC)c(OC)c4)nc4ccccc34)CC2)cc1`: the growth with SK-MEL-2 melanoma was 93.6%; in the experiment on EKVX NSCLC, 85%; in the experiment on SN12C renal, 90.1%; in the experiment with UO-31 renal it was 69.9%; in the experiment with TK-10 renal, 113%; with ACHN renal, 90.6%. For the same compound, the growth was 84.1% in the experiment on CAKI-1 renal; 79.5% in the experiment on A498 renal; 91.3% in the experiment with CCRF-CEM leukemia; 54.8% in the experiment with RPMI-8226 leukemia; 71.1% with OVCAR-8 ovarian; 93.5% in the experiment with OVCAR-5 ovarian. Also, the growth is 88% with OVCAR-4 ovarian; 91.4% in the experiment with SK-OV-3 ovarian; 97% in the experiment with IGROV1 ovarian; 94.6% in the experiment with OVCAR-3 ovarian; 65.2% with HS 578T breast; 65.3% in the experiment with NCI/ADR-RES ovarian.
Turning to `O=[N+]([O-])c1ccc(C2CC(c3ccccc3)=Nc3ccccc3S2)cc1` (stereo not drawn), the growth in the experiment on SK-MEL-2 melanoma is 107%; in the experiment on EKVX NSCLC, 112%; with SN12C renal, 103%; with UO-31 renal, 56.4%; with TK-10 renal it was 148%; in the experiment on ACHN renal, 103%. Further, the growth in the experiment with CAKI-1 renal was 93.6%; with A498 renal, 114%; in the experiment with CCRF-CEM leukemia, 73.2%; in the experiment on SR leukemia, 30.9%; with RPMI-8226 leukemia, -6.89% (active); in the experiment with OVCAR-8 ovarian, 94.9%. For the same compound, the growth in the experiment on OVCAR-4 ovarian is 93.5%; in the experiment with SK-OV-3 ovarian, 100%; in the experiment on IGROV1 ovarian it was 58.7%; in the experiment on OVCAR-3 ovarian, 83.9%; in the experiment on HS 578T breast, 93.3%; with NCI/ADR-RES ovarian it was 95.1%.
`COc1cc(/C=C/C(=O)c2ccc(Nc3nc(Nc4ccc(F)cc4)nc(Nc4ccc(Cl)cc4)n3)cc2)cc(OC)c1OC`: the growth in the experiment on SK-MEL-2 melanoma is 62.6%; in the experiment on EKVX NSCLC it was 74.1%; in the experiment with SN12C renal it was 70.1%; with UO-31 renal it was 42.4%; in the experiment on TK-10 renal it was 73.9%; in the experiment on ACHN renal, 78.1%. Besides, the growth in the experiment with CAKI-1 renal was 124%; in the experiment on A498 renal it was 79.8%; with MOLT-4 leukemia, 0.996% (active); in the experiment with SR leukemia, -5.99% (active); in the experiment on RPMI-8226 leukemia it was -47.5% (active); in the experiment on OVCAR-8 ovarian it was 31.7%. Moreover, the growth in the experiment on OVCAR-5 ovarian is 81.3%; in the experiment on OVCAR-4 ovarian, 31.8%; in the experiment on SK-OV-3 ovarian it was 105%; with IGROV1 ovarian, 54.8%; in the experiment on OVCAR-3 ovarian, 190%; in the experiment on HS 578T breast it was 59.1%. The growth in the experiment on NCI/ADR-RES ovarian is 38.9%.
For the compound `COc1ccccc1NC(=O)N/C(N)=N/c1nc2ccccc2s1`, the growth in the experiment with SK-MEL-2 melanoma was 48.6%; with EKVX NSCLC, 53.2%; in the experiment with SN12C renal, 37.1%; in the experiment on UO-31 renal it was 52.9%; with TK-10 renal, 59.3%; with ACHN renal, 42.2%. Besides, the growth was 36.4% in the experiment with CAKI-1 renal; -10.5% (active) in the experiment with A498 renal; 15.4% with MOLT-4 leukemia; 9.32% (active) with SR leukemia; 9.34% (active) with RPMI-8226 leukemia; 27.1% in the experiment on OVCAR-8 ovarian. For the same compound, the growth in the experiment on OVCAR-5 ovarian was 34.8%; with OVCAR-4 ovarian, 50.7%; with SK-OV-3 ovarian, 40.5%; in the experiment with IGROV1 ovarian, 21.8%; in the experiment on OVCAR-3 ovarian it was -18.9% (active); in the experiment on HS 578T breast, 27.9%. For the same compound, the growth with NCI/ADR-RES ovarian is 4.92% (active).
As for `CC/C=C\CCC/C=C1/C(=O)C=C[C@@H]1C/C=C\CCCC(=O)O`, the growth was 89.4% in the experiment on SK-MEL-2 melanoma; 103% in the experiment with EKVX NSCLC; 48.4% in the experiment with SN12C renal; 70.8% in the experiment on UO-31 renal; 114% with TK-10 renal; 42.9% with ACHN renal. Further, the growth with CAKI-1 renal was 60.1%; in the experiment with A498 renal, 103%; in the experiment with MOLT-4 leukemia it was 6.84% (active); with SR leukemia, 8.78% (active); in the experiment on RPMI-8226 leukemia, 6.36% (active); in the experiment on OVCAR-8 ovarian, 9.28% (active). Also, the growth in the experiment with OVCAR-5 ovarian was 72.6%; with OVCAR-4 ovarian it was 92.5%; in the experiment on SK-OV-3 ovarian, 124%; with IGROV1 ovarian, 104%; in the experiment on OVCAR-3 ovarian, 43.6%; with HS 578T breast it was 45.7%. Besides, the growth in the experiment on NCI/ADR-RES ovarian is 19%.
Take `C=C1C(=O)O[C@H]2[C@H]1CC/C(COC(=O)C(=O)c1c[nH]c3ccc(OC)cc13)=C\CC[C@@]1(C)O[C@@H]21`: the growth was -60.9% (active) in the experiment on SK-MEL-2 melanoma; -4.43% (active) in the experiment with EKVX NSCLC; -48.5% (active) in the experiment with SN12C renal; -96.3% (active) in the experiment with UO-31 renal; -56.7% (active) in the experiment on TK-10 renal; -67.1% (active) in the experiment on ACHN renal. Also, the growth is -56.9% (active) in the experiment on CAKI-1 renal; -98.7% (active) in the experiment on A498 renal; -28.2% (active) with MOLT-4 leukemia; -2.97% (active) with SR leukemia; -35.6% (active) with RPMI-8226 leukemia; -24.6% (active) in the experiment with OVCAR-8 ovarian. The growth with OVCAR-5 ovarian was -30.6% (active); in the experiment on OVCAR-4 ovarian it was -12% (active); in the experiment on SK-OV-3 ovarian, 15.8%; in the experiment on IGROV1 ovarian, -73% (active); in the experiment on OVCAR-3 ovarian it was -74.6% (active); in the experiment with HS 578T breast it was 2.01% (active). Moreover, the growth with NCI/ADR-RES ovarian was 7.22% (active).

(Values after PubChem BioAssay (NCI).)
